Data: paper PMC12136788
Changes are numbered by the printed parent chain. The full ranking holds about 24,000 sequences; the median of “enrichment r” is about 0.99, and the highest 2% start at about 3.7. This excerpt belongs to a sample that is enriched for the highest values.

T1: UNK ZnF1-3 (human, UniProt Q9C0B0 31-174)
T1 sequence: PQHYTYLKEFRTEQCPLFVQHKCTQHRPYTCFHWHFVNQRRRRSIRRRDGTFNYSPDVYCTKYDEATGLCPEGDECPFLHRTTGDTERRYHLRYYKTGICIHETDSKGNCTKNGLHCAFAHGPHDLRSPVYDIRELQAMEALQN

B1: chrX:71482573:71482574:-_ENSMUSG00000031328_ENSMUST00000144429|mus_hu|FALSE|FALSE (ssRNA)
RNA: GGGAGUUCUACAGUCCGACGAUCCUGCCACUGAGAAAGGGCUCUUAGGGAUGGGAUCCCCUCCAUAAGUGACAUUGACGCCUACUGGACCCUGCUGGACAGGCGUGUACUUGACUGUGUAGGUGUUGUCAUGGUGGUCGAUGACAACAGAGGAUUGAGCAUCA
B2: chr6:38652254:38652255:-_ENSG00000124767_ENST00000373365|hu_hu|hu_hu_hu_mus_False|18_28 (ssRNA)
RNA: GGGAGUUCUACAGUCCGACGAUCCGAGAACUUCAUAGCAGGGAAGUCAAGCUUCUGCAGGAGGGUCAGUCCAAGAACCCUCGUAUAAAAAUCCAGGGACUUCUUAGGAUCCUUCACUCGUAGCAUGGUUUGCUGCAGUAGAAACAACAGAGGAUUGAGCAUCA
B3: chr18:67804014:67804015:+_ENSMUSG00000024537_ENSMUST00000025418|mus_hu|FALSE|FALSE (ssRNA)
RNA: GGGAGUUCUACAGUCCGACGAUCACAAUCGGUAUAGAAGUAACCAAUCUUAGACAUAUUCAGUGUAGAAAUAAUCAGAUCCAUUGCAAGCUGGCCAACAUUUCCAACAGAUACUGCUGGCCUGAAGAUGGGAGUGGAGAGGGACAACAGAGGAUUGAGCAUCA
B4: 58380664_58380784_167_CDS_ENSMUSG00000075700_ENSMUST00000107924|mouse|control|control (ssRNA)
RNA: GGGAGUUCUACAGUCCGACGAUCCUUGAGCAGCGGCCCGGUGGCGUACUGCAUCUUUAAUCUCUUGCUGGGCACGCCGCCCAGGUUGGCAGAGGCCUCGCUGCGGACCACCGCCGACGCCGCCACCAGCAGAAGCAGCAGGAGCAACAGAGGAUUGAGCAUCA
B5: 5649169_5649289_955_CDS_ENSG00000160633_ENST00000592224|human|control|control (ssRNA)
RNA: GGGAGUUCUACAGUCCGACGAUCACAGUCCGUCCUCUCGCCAUCGCCUGGCUGCUCCGCGGGCUCCCUUUUCACUACCGCUAACAGGCUGUCUGCCUUGCUCGACUGAGCGUGUGCUGUUGACUCGCUGGCCAAAUCUAAAUCCAACAGAGGAUUGAGCAUCA
B6: chr14:53325254:53325255:-_ENSG00000073712_ENST00000341590|hu_hu|FALSE|FALSE (ssRNA)
RNA: GGGAGUUCUACAGUCCGACGAUCAACCACUUUGCAAUCUACUUCAGUACAAAUGAAGGACAAUCGUACUUCAUCUGCAAACUCUACGGUGACCAUUUUGAUUUCCCAGUUGACAUUCCACUGUUUCAUGUUGCUGAAACGCCACAACAGAGGAUUGAGCAUCA
B7: 93044292_93044412_1315_3pUTR_ENSMUSG00000027217_ENSMUST00000111265|mouse|control|control (ssRNA)
RNA: GGGAGUUCUACAGUCCGACGAUCAGGAACAGCUGGUCCCAGGCCAGCCCUAGGUCCUUGUAGAGCCCAUGCCCCUUGCUUUAGAGCCUAGGUGAGGCCCCUUCAUGUCUGUCUUUUUUGUUUGUUUGUUUGUUUAUUUAAAAACAACAGAGGAUUGAGCAUCA
B8: chr1:235505951:235505952:+_ENSG00000152904_ENST00000391855|hu_mus|motif|central (ssRNA)
RNA: GGGAGUUCUACAGUCCGACGAUCUUUGUAGGCUUUAGCUUCAAGCUCUCUAAGAGUGUGUCGAGUGUAUGCAAAAGAACCGGCAUCCUCCAGGUACUGCACACAAUACUUUUUAAUAUCUAUAUUCUCUGUUCUCUGGCGCAGCAACAGAGGAUUGAGCAUCA
B9: 52190027_52197400_608_3pUTR_ENSMUSG00000020402_ENSMUST00000102758|mouse|control|control (ssRNA)
RNA: GGGAGUUCUACAGUCCGACGAUCGUUGAUGUGCUCCCUCUUGUACCCUGUCUUGAUUUUAGCAUUUUUUUUCCCAGUGUUCGGCGAGAAUGACGAAUCAAAGGUGAGCUUCAGUCCACGAGCAAGCUGGUCUUCCACAGUGAUCAACAGAGGAUUGAGCAUCA
B10: chr17:60770872:60770873:+_ENSG00000011028_ENST00000303375|hu_hu|hu_hu_hu_mus_True|68_88 (ssRNA)
RNA: GGGAGUUCUACAGUCCGACGAUCUCUUUAAAAAAAAAAAAAAAAAGUUUAAAAACAAUAGCACAUUAUUUAAAAAAAGAACUACAAUAGAGGGUCCGCUUUGAGUUUUUGUUCACAUCGUCCUGCACUGGGACACGGGGACUGCAACAGAGGAUUGAGCAUCA
B11: chr17:60770872:60770873:+_ENSG00000011028_ENST00000303375|hu_hu|hu_hu_hu_mus_True|68_78 (ssRNA)
RNA: GGGAGUUCUACAGUCCGACGAUCUCUUUAAAAAAAAAAAAAAAAAGACAAACAAUAAUAAUGGCACAUUUAAAAAAAGAACUACAAUAGAGGGUCCGCUUUGAGUUUUUGUUCACAUCGUCCUGCACUGGGACACGGGGACUGCAACAGAGGAUUGAGCAUCA
B12: chr17:60770872:60770873:+_ENSG00000011028_ENST00000303375|hu_hu|hu_hu_hu_mus_True|48_68 (ssRNA)
RNA: B10 RNA with U47A, U48C, U49A, A52C, C55U, U87A, A88G, G89A, G91A, U94G
B13: 71650973_71651093_4703_CDS_ENSG00000075292_ENST00000264447|human|control|control (ssRNA)
RNA: GGGAGUUCUACAGUCCGACGAUCGUAAUCCAGUUUAGAAAGCUUGCCUUGCAGGGCUGAGAUCCUUCCACUGCCUCCUCUGGUAAGACUGCUCUGAGUAGGUUUGAAUUUACUGCUGCUUUCUGCCAAGCCUGACCUGGCACUCAACAGAGGAUUGAGCAUCA
B14: chr9:14812383:14812384:-_ENSMUSG00000031934_ENSMUST00000164273|mus_mus|mus_mus_mus_hu_True|38_108 (ssRNA)
RNA: GGGAGUUCUACAGUCCGACGAUCAUAGCUCAAGUAGAUACACGCUAACAGUAUAAUGAUGAGUGUCAGCAGGCGGCAGCUAAUGUACUUGAUGAUUAAAUGACUAGAAUUUUUCUUUGUCUUCAAGUACUGCUCCACAAUUGGCAACAGAGGAUUGAGCAUCA
B15: chr13:120183613:120183614:-_ENSMUSG00000025453_ENSMUST00000099149|mus_hu|FALSE|FALSE (ssRNA)
RNA: GGGAGUUCUACAGUCCGACGAUCGUAAAUAAAACUAAUCAGCGUUCCUGAUGUCUUUAAAAGGUCAGCUUCAUGAACACCUAAUGUUGGAUUAACCAUAGGGGCUCGCACUUUGACCACCAAAUCAGAAGCCAGCACUUCCUUCAACAGAGGAUUGAGCAUCA
B16: chr7:34927866:34927867:-_ENSMUSG00000052997_ENSMUST00000102746|mus_mus|FALSE|FALSE (ssRNA)
RNA: GGGAGUUCUACAGUCCGACGAUCGCUUUUGGCAGCAUCUUCAGCUUGUUUUGGCCCCACUUUUUCAGGGCUGUCACCAACUACUUCAAAUUCAACAUCCUUUCCAAGAUCUUCACUAUGAAGAAUGUUGAUCAGCAAAGUAUACAACAGAGGAUUGAGCAUCA
B17: chr6:52144354:52144355:-_ENSG00000112118_ENST00000229854|hu_hu|FALSE|FALSE (ssRNA)
RNA: GGGAGUUCUACAGUCCGACGAUCGGCUGGGGCCUUCUCCGGCAUCUCCUGGAUGGUGAUGGUCUGGUGAUCCUUGUAGACAGAAAGGCCAUAUUCUGUCUCAAGGGGAUUGUUCUCCUCAUCCUUGGUAGGAUAGACAGAGCUCAACAGAGGAUUGAGCAUCA
B18: chrX:15845472:15845473:-_ENSG00000182287_ENST00000329235|hu_hu|motif|central (ssRNA)
RNA: GGGAGUUCUACAGUCCGACGAUCCCACAAGAAGUCAUCAACAAGGGAGGAGAGUUAUGUCAGUCCAAUUUCUUCAAGAACACGGCGUGGGGUUUCAGCUUCCUCCUGCAGUAGAUCAGCCUGCUCAAUUGCUUUAAGGACAUUCAACAGAGGAUUGAGCAUCA
B19: chr16:45382771:45382772:-_ENSMUSG00000022661_ENSMUST00000163230|mus_mus|mus_mus_mus_hu_True|8_78 (ssRNA)
RNA: GGGAGUUCUACAGUCCGACGAUCCUGGGUCAUGUUAUAAGACAAAUGGACAGGGAGAGCAUGCUUUUCAAAAAAUGUGAGCUAUUGUCUAAGACUAACAAUAUUUAUCUAGCUAUAAAAAUAAGUUUUAAAUGGACGUUAAGACAACAGAGGAUUGAGCAUCA
B20: chr16:45382771:45382772:-_ENSMUSG00000022661_ENSMUST00000163230|mus_mus|mus_mus_mus_hu_True|1_78 (ssRNA)
RNA: GGGAGUUCUACAGUCCGACGAUCCUGGGUCAUGUUAUAAGACAAAUGGACAGGGAGAGCAUGCUUUUCAAAAAAUGUGAGCUAUUGUCUAAGACUAACAAUAUUUAUCUAGCUAUAAAAAUAAGUUAAAUGAAUAAACAUUACCAACAGAGGAUUGAGCAUCA
B21: chr15:42481402:42481403:-_ENSG00000166887_ENST00000318006|hu_hu|FALSE|FALSE (ssRNA)
RNA: GGGAGUUCUACAGUCCGACGAUCCUUUGAAACCGUAGUGAUUUGUUGAAAUGUCAAUAGGUCAUGGACAUAAAUGUUAUUUUCUAACAAGCUGACCAGAAUCUUAAACUGGGAAACCACAUGGAUCUGCUGAAUCUUUUUGGACAACAGAGGAUUGAGCAUCA
B22: chr16:45382771:45382772:-_ENSMUSG00000022661_ENSMUST00000163230|mus_mus|mus_mus_mus_hu_True|18_78 (ssRNA)
RNA: GGGAGUUCUACAGUCCGACGAUCCUGGGUCAUGUUAUAAGACAAAUGGACAGGGAGAGCAUGCUUUUCAAAAAAUGUGAGCUAUUGUCUAAGACUAACAAUAUUUAUCUAGCUAUAUAAAAAUAAGAAAUGAAUAAGUUAAGACAACAGAGGAUUGAGCAUCA
B23: chr2:121258011:121258012:+_ENSMUSG00000027248_ENSMUST00000028683|mus_mus|FALSE|FALSE (ssRNA)
RNA: GGGAGUUCUACAGUCCGACGAUCCUUGCCUUGUAUCAAAUCUUUAUUAUCUUCCGUCAUAUGAGGACAGAGACCAAAAAUGCUAUCCUGAAUAAAUUUCUUGAUCUUGCCACUGGUCAUUUUCUUUUCAGUAUAUGCCACAGUCAACAGAGGAUUGAGCAUCA

Target: T1, UNK ZnF1-3
Assay: nsRBNS (natural sequence RNA bind-n-seq); RBNS binding buffer (assumed for nsRBNS): 25 mM Tris pH 7.5, 150 mM KCl, 3 mM MgCl2, 0.01% Triton X-100, 500 ug/ml BSA, 20 U/ml SUPERase-In, 4 C; UNK is unkempt and MSI1 is Musashi-1; names of the RNAs are library labels; protein concentration not given here; high values mean tight binding

First: B1
Second: B2
The binding signal of the first is higher: 0.8 enrichment R for the first, 0.508 enrichment R for the second.

Compared with B3, B4 is lower in binding signal: 1.13 enrichment R for the first, 0.563 enrichment R for the second.

Going from B5 to B6, the binding signal falls from 0.689 enrichment R to 0.398 enrichment R.

Compared with B7, B8 is higher in binding signal: 0.554 enrichment R for the first, 1.14 enrichment R for the second.

Going from B9 to B10, the binding signal rises from 0.961 enrichment R to 6.65 enrichment R.

First: B11
Second: B12
The binding signal of the first is higher: 5.39 enrichment R for the first, 5.29 enrichment R for the second.

First: B13
Second: B14
The binding signal of the first is lower: 0.641 enrichment R for the first, 0.675 enrichment R for the second.

Going from B15 to B16, the binding signal rises from 0.662 enrichment R to 0.727 enrichment R.

Compared with B17, B18 is higher in binding signal: 0.84 enrichment R for the first, 1.51 enrichment R for the second.

First: B19
Second: B20
The binding signal of the first is higher: 5.26 enrichment R for the first, 4.46 enrichment R for the second.

First: B21
Second: B22
The binding signal of the first is lower: 0.563 enrichment R for the first, 10 enrichment R for the second.

In the case of B23, the binding signal is reported as 1.28 enrichment R.
